GLP1R ag: GLP-1 receptor (human) agonism. hit rate 0.007% among 380,000. P43220. AID 624172. Potency, µM (titrated, usually from 45.6 µM), for inactives: at the highest dose activation, hits mostly activators. HEK293 GLP-1R CRE-luciferase, luminescence, 4-6 h; cells express a hypersensitive GLP-1R form; further: % of control where 0% means no effect
GLP1R inv ag: inverse agonists of human GLP-1 receptor | hit rate 1.6% among 410,000 | HEK293 GLP-1R CRE-luciferase, luminescence, 24 h; GLP-1R form is constitutively active | Potency, µM (doses to about 38.3 µM), for the others: at the top dose activity change, negative = inhibition, usual class: inhibitors | P43220 | AID 624417; further: on the % scale 0 is the no-effect control and ±100 the full control effect; nearly all actives have a fitted effect of over 55% in size
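Using stably transfected HEK293 (constitutively active GLP-1R, cAMP-luciferase reporter), compounds were incubated 24 hr and luciferase measured by luminescence.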
Glioma ERSR ind: induces the endoplasmic reticulum stress response in human glioma cells | Potency, µM, for the others: at the top dose activation, most hits filed as activators | hit rate 0.02% among 420,000 | U87-MG GRP78 promoter luciferase reporter, 16 h; further: series mostly up to about 76 µM; % of control where 0% means no effect; nearly all actives have a fitted effect of over 35% in size
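Stably transfected U87-MG human glioma cells carrying a GRP78-based luminescent sensor were seeded at 1000 cells/well, pin-dosed with compounds and incubated 16 h. Luciferase reagent was then added, and end-point luminescence was read after 10 min at room temperature.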
PTHR1 ag: agonists of human PTHR1 parathyroid hormone receptor; Q03431; HEK293 GP2 PTHR1 cells, GloSensor cAMP luminescence, 1 h; Potency, µM (series often up to 115 µM), for the others: at the top dose activation, most hits filed as activators; hit rate 0.075% among 410,000; AID 743266; further: nearly all actives have a fitted effect of over 55% in size
Target sequence (Q03431 whole entry, looked up): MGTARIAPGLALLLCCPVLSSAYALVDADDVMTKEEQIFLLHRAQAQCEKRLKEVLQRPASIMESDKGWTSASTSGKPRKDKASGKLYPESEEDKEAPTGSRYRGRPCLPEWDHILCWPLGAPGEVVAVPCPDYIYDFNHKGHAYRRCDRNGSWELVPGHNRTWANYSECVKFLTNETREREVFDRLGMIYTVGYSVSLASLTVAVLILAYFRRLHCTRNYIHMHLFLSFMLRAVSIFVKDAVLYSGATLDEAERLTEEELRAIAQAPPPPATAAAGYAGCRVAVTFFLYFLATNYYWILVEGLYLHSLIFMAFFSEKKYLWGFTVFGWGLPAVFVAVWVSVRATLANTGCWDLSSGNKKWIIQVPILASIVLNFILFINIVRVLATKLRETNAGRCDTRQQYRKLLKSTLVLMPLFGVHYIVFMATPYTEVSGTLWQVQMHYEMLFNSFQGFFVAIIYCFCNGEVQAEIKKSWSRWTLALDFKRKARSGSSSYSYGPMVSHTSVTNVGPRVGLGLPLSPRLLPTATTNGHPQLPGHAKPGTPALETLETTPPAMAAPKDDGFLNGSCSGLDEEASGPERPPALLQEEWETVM
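HEK-293-derived GP2 cells expressing PTHR1 and a GloSensor cAMP reporter, 3,000/well, plated overnight, given luciferin plus IBMX (each 0.5 mM as added) for 1 h at 37 °C, then compound for 1 h at 37 °C. Luminescence was read after 15 min at room temperature.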
ALOX12 inh: blocks human arachidonate 12S-lipoxygenase; Potency, µM (titrated, usually from 108 µM), for the others: at the highest dose activity change, negative = inhibition, most hits filed as inhibitors; purified 12hLO, xylenol orange hydroperoxide absorbance; hit rate 1.1% among 580,000; P18054; further: on the % scale 0 is the no-effect control and ±100 the full control effect
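Hydroperoxide product was detected by ferrous iron/xylenol orange as the 573 to 405 nm absorbance ratio. Arachidonic acid at 40 uM (final) was turned over for 30 min at room temperature by 150 nM human 12hLO, pH 7.0 Hepes buffer, after 15 min compound preincubation.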
GLS inhibitor: inhibitors of human glutaminase (GLS). O94925. Potency, µM (series often up to 45.5 µM), inactives show top-dose activity change, negative = inhibition, hits mostly inhibitors. GLS enzymatic activity, qHTS titration. hit rate 0.21% among 410,000. AID 624170; further: on the % scale 0 is the no-effect control and ±100 the full control effect
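Read-out is an Amplex red fluorescence increase coupled through glutamate oxidase and HRP, measured before and after 30 min room-temperature incubation. hKGA is in 45 mM KH2PO4 (pH 8.2) with 0.02% Tween-20; glutamine added as 1mM solution.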
The depositor's hits bear a star; i = inactive; u = inconclusive; x = no result shown; ! = not active in a repeat; [ ] = remark or other dose. Only some compounds are listed: those with a hit (about 2.3% of all), similar ones and a draw of the others. The call rests on the fitted dose curve; in most records, active means well fitted curve in the direction sought with a large enough effect; inconclusive means small, poorly fitted or top-dose-only effect, or another doubt; inactive means no such curve, though single readings can be large; an effect the other way counts as inactive or inconclusive. Potency means the concentration at half of the fitted maximal effect.

SMILES	GLP1R ag	GLP1R inv ag	Glioma ERSR ind	PTHR1 ag	ALOX12 inh	GLS inhibitor
COc1cc(/C=C/C(=O)OCC(=O)Nc2ccc(C)cc2[N+](=O)[O-])ccc1O	-3%	2%	-4%	u	3%	5.6µM*
COc1cccc(C(=O)N2CCc3c([nH]c4ccccc34)C2c2ccc(SC)cc2)c1 (configuration not stated)	x	7.9µM*	-1%	9%	-19%	-2%
Cc1c(CCOC(=O)C2C3CC4CC(C3)CC2C4)sc[n+]1CC(=O)c1ccc(Br)cc1 (configuration not stated)	-55%	11µM*	-14%	-17%	40µM*!	-7%
Cc1cccnc1NCc1ccc(O)c2ncccc12	18%	2.8µM*	-3%	i	u	5%
O=C1Nc2ccccc2CC12CCN(Cc1cccc3ccccc13)C2 (configuration not stated)	x	x	x	x	100µM*	x
Cc1cccc2sc(=S)[nH]c12	-1%	-5%	0%	-17%	32µM*	u
CC1CCCCC1NC(=S)Nc1ccc(Cl)cc1Cl (configuration not stated)	1%	11µM*	8%	-32%	u	1%
C=CCNC(=S)Nc1ccccc1Cl	x	x	x	x	5%	x
COc1ccccc1N1CCN(Cc2cc(=O)oc3cc(O)c(Cl)cc23)CC1	x	x	x	x	-11%	x
Cc1cc(Cl)ccc1NC(=O)CN1C(=O)CSc2ccc(S(=O)(=O)N3CCOCC3)cc21	5%	11µM*	1%	-26%	-4%	1%
CCC(C)NC(=O)COC(=O)c1cc(C)cc(C)c1 (configuration not stated)	x	x	x	x	4%	x
COc1ccc(/C=N/NC(=O)C(=O)/C=C2\NC3(CCCC3)Cc3ccccc32)cc1	-6%	u	-4%	-14%	-3%	6%
CC(C)(C#N)C(=O)NCc1ccc(OCC(F)(F)F)cc1	x	x	x	x	25%	x
C=C(C)COc1ccc(C(N)=O)cc1	x	x	x	x	20%	x
COc1ccc2oc(=O)c(C(=O)NCCc3c(C)[nH]c4ccccc34)cc2c1	x	x	x	x	-6%	x
COc1ccccc1N(CC(=O)NCCc1ccc(F)cc1)S(=O)(=O)c1ccccc1	x	x	x	x	11%	x
COc1ccc(C)cc1NC(=O)CNC(c1ccccc1)c1ccccc1	6%	u	0%	-16%	0%	-16%
CSCCC(NC(=O)C1CCC(C)CC1)C(=O)Nc1ccc2c(c1)OCO2 (configuration not stated)	x	x	x	x	-22%	x
CCOC(=O)C1=C(C)OC(=Cc2ccccc2)C1=O	-1%	7%	-4%	-31%	-24%	13%
COc1cc(NC(=O)C2(C#N)CCCC2)c(OC)cc1NC(=O)c1ccccc1	x	x	x	x	77%	x
Cc1cccc(N(CC(O)Cn2c3ccccc3c3ccccc32)S(=O)(=O)c2ccc(F)cc2)c1 (configuration not stated)	x	13µM*	0%	i	-24%	1%
CCn1cc(CN2CCN(Cc3ccccc3)C(CCO)C2)c2ccccc21 (configuration not stated)	0%	10µM*	-4%	i	-28%	3%
CCOC(=O)C1=CN(Cc2cccc(F)c2)S(=O)(=O)NC1c1ccc2ccccc2c1 (configuration not stated)	-3%	13µM*	-6%	-43%	-13%	-7%
OC(COc1ccc(CNCCc2ccc(C(F)(F)F)cc2)cc1)CN1CCCCC1 (configuration not stated)	-1%	2.2µM*	-14%	-4%	-14%	-3%
O=C1NC[C@H](Cc2ccc(O)cc2)N(C[C@@H]2CCCN2C[C@H](Cc2ccccc2)N2C[C@H](Cc3ccc(O)cc3)N(CC3CCCCCC3)C(=O)C2=O)C1=O	4%	8%	x	u	25µM*	20%
SMILES	GLP1R ag	GLP1R inv ag	Glioma ERSR ind	PTHR1 ag	ALOX12 inh	GLS inhibitor
CC1(C)Cc2c(c(N3CCOCC3)nc3sc(C(=O)Nc4ccc(Cl)cc4)c(N)c23)CO1	12%	11%	1%	-40%	2.8µM*!	-1%
COc1ccc(-c2ccc(CN3C(C)C(=O)N(Cc4cn(CCC5OCCO5)nn4)CCS3(=O)=O)cc2)cn1 (configuration not stated)	7%	13%	-1%	-86%	u	-13%
Oc1ccc(-c2csc(Nc3ccccn3)n2)cc1O	1%	-10%	13%	-95%	20µM*	u
Cc1[nH]c(=S)c(C#N)c(C)c1C(=O)Nc1ccccc1	-12%	0%	-3%	-5%	25µM*	u
Cc1cc(Br)cc(/C=N/NC(=O)c2ccc3c(c2)OCO3)c1O	-7%	u	1%	-33%	-9%	0%
Cc1cc(C(=O)N2CCN(Cc3ccccc3)CC2)c2ccccc2n1	x	x	x	x	29%	x
CN(C(=O)CSc1nc2ccc(NC(=O)c3cccc(F)c3)cc2s1)c1ccccc1	x	5.6µM*	-3%	-36%	-7%	8%
Cc1ccc(-c2nccc(N3CCC(O)C3)n2)c(C)c1 (configuration not stated)	x	x	x	x	35µM*	x
Cc1cnc(NC(=O)C(C)N2CCN(C)CC2)s1 (configuration not stated)	u	55%	-4%	5%	2.5µM*	-6%
CN1CCN(c2ncc3nc(-c4cc(F)cc(F)c4)c(=O)n(Cc4cccs4)c3n2)CC1	x	x	-6%	x	18µM*	x
COCCNC(=S)N/N=C(\C)c1ccc2cc(OC)ccc2c1	u	u	-2%	-14%	35µM*	19%
CC1CCCCN1CCNC(=O)c1nn(C)c2c1COc1ccccc1-2 (configuration not stated)	x	x	x	x	-3%	x
CCCCNC(=O)C1CCN(Cc2ccc(OCc3ccccc3)cc2)CC1	15%	7.1µM*	1%	-32%[57.5 µM]	u	21%
O=C1CCCc2[nH]cc(-c3ccccc3)c21	x	x	x	x	-18%	x
Cc1cccc(CNc2ncnc3ccc(-c4ccc5c(c4)OCCO5)cc23)c1	-1%	x	-3%	i	50µM*	2%
Cn1cnc2c1c(=O)n(CC(=O)N1CC(C(=O)N3CCOCC3)Oc3ccccc31)c(=O)n2C (configuration not stated)	x	x	x	x	34%	x
CCN(CC)CCNC(=O)c1ccc(NC(=O)c2ccc(F)cc2)cc1	-1%	-15%	-4%	i	-8%	-3%
CC1(C(=O)Nc2ccc(Cl)c(Cl)c2)CCN1C(=O)CC1CCCC1 (configuration not stated)	5%	14µM*	-6%	-36%	-2%	-5%
FC(F)(F)c1ccccc1Cc1c(-c2ccc(Cl)cc2)nc2ccc(Cl)cn12	14%	u	3%	i	u	26%
COc1cc(NC(=S)NCc2cccnc2)cc(OC)c1OC	-12%	0%	-6%	-13%	-1%	15%
Cc1ccc(NC(=O)c2cc(C(C)(C)C)nn2Cc2ccccc2)cc1	-22%	4µM*	0%	-29%	11%	6%
COC(=O)C1=C(C(=O)OC)[C@@H]2N(Cc3ccccc3)c3ccccc3[C@@]23C[C@@H](C(=O)OC)N(C(=O)c2cc(C)oc2C)C3=N1	-3%	11µM*	-7%	-23%	u	-11%
